Measured values taken from PubChem BioAssay (NCI).
About 83,000 compounds went through this panel and 20% of them were active in at least one assay; those are over-represented in the sample as a whole.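 48-hour exposure, single concentration, 96-well plates; percent growth endpoint where 0 means no net growth. Active: below 10.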 Active and inactive are the calls of the source.

Assays:
Assay in all cases: NCI-60 one-dose screen, 48 h (100 = growth as untreated, 0 = no growth, -100 = all killed)
Settings in all cases: 10 µM unless noted
[1] = tested on: SK-MEL-2 melanoma
[2] = tested on: EKVX NSCLC
[3] = tested on: SN12C renal
[4] = tested on: UO-31 renal
[5] = tested on: TK-10 renal
[6] = tested on: ACHN renal
[7] = tested on: CAKI-1 renal
[8] = tested on: A498 renal
[9] = tested on: CCRF-CEM leukemia
[10] = tested on: MOLT-4 leukemia
[11] = tested on: SR leukemia
[12] = tested on: RPMI-8226 leukemia
[13] = tested on: OVCAR-8 ovarian
[14] = tested on: OVCAR-5 ovarian
[15] = tested on: OVCAR-4 ovarian
[16] = tested on: SK-OV-3 ovarian
[17] = tested on: IGROV1 ovarian
[18] = tested on: OVCAR-3 ovarian
[19] = tested on: HS 578T breast
[20] = tested on: NCI/ADR-RES ovarian

Measured: growth

C=C1C(=O)O[C@H]2[C@H]1CC/C(COC(=O)NCc1cc[nH]c1)=C\CC[C@@]1(C)O[C@@H]21
active: [9] -15.9% | [11] 4.94%
inactive: [1] 70.5% | [2] 61.7% | [3] 33.6% | [4] 58.3% | [5] 44.1% | [6] 45.3% | [7] 39.1% | [8] 104% | [10] 18.6% | [12] 30.2% | [13] 70.8% | [14] 50.5% | [15] 57.1% | [16] 75.7% | [17] 15.5% | [18] 16.6% | [19] 63% | [20] 90.6%

O=C(Nc1cccc([N+](=O)[O-])c1)c1cc2ccccc2cc1O
active: [1] 1.68% | [2] 3.68% | [3] 0.988% | [4] 4.6% | [6] 0.0296% | [7] -22.9% | [8] 1.58% | [9] -12.7% | [10] -44.6% | [12] -55.3% | [13] 9.47% | [16] -82% | [17] -2.54% | [18] -9.94% | [19] 6.07% | [20] -10.6%
inactive: [5] 17.4% | [11] 48.6% | [14] 10.8% | [15] 15.6%

CN(C)CCNc1nc2c3cc(Cl)ccc3nn2c2ccccc12
inactive: [1] 95.2% | [2] 49.8% | [3] 40.9% | [4] 28.2% | [5] 97.8% | [6] 22.7% | [7] 40.4% | [9] 47.1% | [10] 15.9% | [11] 16.9% | [12] 50.8% | [13] 36.1% | [14] 65.7% | [15] 55.6% | [16] 57.4% | [17] 39.2% | [18] 57.8% | [19] 68.8% | [20] 36.5%
active: [8] -6.05%

CCCCN[C@H]1CC[C@@]2(C)[C@@H](CC[C@@]3(C)[C@H]2[C@H](O)C[C@H]2/C(=C(\CCC=C(C)C)C(=O)OC)[C@@H](OC(C)=O)C[C@@]23C)[C@@H]1C
inactive: [1] 106% | [2] 96.9% | [3] 94.6% | [4] 81.5% | [5] 97.4% | [6] 91.7% | [7] 90.6% | [8] 97.7% | [9] 41.3% | [10] 10.6% | [11] 74.5% | [12] 95.9% | [13] 102% | [14] 91.4% | [15] 102% | [16] 104% | [17] 99.2% | [19] 87.3% | [20] 100%

COC(C(=O)[C@@H](O)[C@@H](C)O)[C@@H]1Cc2cc3cc(O[C@H]4C[C@@H](O[C@H]5C[C@@H](O)[C@H](O)C(C)O5)[C@H](O)C(C)O4)cc(O)c3c(O)c2C(=O)[C@H]1O[C@H]1C[C@@H](O[C@H]2C[C@@H](O[C@H]3C[C@@H](OC)[C@H](O)C(C)O3)[C@@H](O)C(C)O2)[C@H](O)C(C)O1 (some centres not stated)
inactive: [1] 33.2% | [2] 68.4% | [3] 33% | [4] 64.5% | [5] 59.5% | [6] 53.6% | [7] 73.5% | [9] 68.9% | [10] 48.2% | [11] 33.9% | [12] 50% | [13] 42.4% | [14] 54.3% | [15] 64.5% | [16] 32.3% | [17] 32.4% | [18] 61% | [19] 46.2% | [20] 97.5%
active: [8] -5.04%

CCCCCCCCCCCCCCCCCCOc1ccccc1CC(=O)NCC[N+]1(C)CCCC1
inactive: [1] 62.4% | [2] 92% | [3] 29.8% | [4] 85.1% | [5] 25.9% | [6] 95.8% | [7] 74% | [8] 71.5% | [9] 18.8% | [10] 14% | [11] 23% | [12] 52.7% | [13] 49.7% | [14] 22.9% | [15] 42.5% | [16] 77.4% | [19] 60.7% | [20] 103%
active: [17] -21.5%

COc1ccc(-c2nc(/C=C3\SC(=NCc4ccccc4)NC3=O)c3ccccn23)cc1
inactive: [2] 58% | [9] 16.2% | [10] 11.1%
active: [1] -31.6% | [3] -19.7% | [4] -47.2% | [5] -52.4% | [6] -28.3% | [7] 3.18% | [8] -7.6% | [11] 3.32% | [12] -3.83% | [13] -24.6% | [14] -15% | [15] -71.9% | [16] -46.7% | [17] -44.7% | [18] -88.5% | [19] -35.3% | [20] -4.46%

O=C(OCc1ccc2c(Cl)cc(Cl)c(O)c2n1)n1cncn1
inactive: [1] 36.6% | [2] 26.4% | [3] 37.2% | [4] 15.2% | [5] 61.7% | [6] 25.3% | [7] 13.6% | [8] 64.9% | [9] 24.2% | [10] 18.3% | [11] 23.1% | [12] 32.9% | [13] 20.7% | [14] 81.8% | [15] 25.1% | [16] 39% | [17] 32.9% | [18] 30.7% | [19] 67.4%
active: [20] 5.53%

COc1ccc(CC(C#N)c2cc3ccccc3[nH]2)cc1 (configuration not stated)
active: [9] -27.2%
inactive: [1] 113% | [2] 95.9% | [3] 92.7% | [4] 61.5% | [5] 118% | [6] 93.9% | [7] 72.6% | [8] 84.2% | [10] 98.1% | [11] 96.1% | [12] 71.4% | [13] 90.8% | [14] 94.1% | [15] 95.4% | [16] 94.4% | [17] 94.7% | [18] 92% | [19] 90.8% | [20] 92.8%

O=C(CSc1nc2ccc([N+](=O)[O-])cc2[nH]1)Nc1ccc(F)cc1
inactive: [1] 63.6% | [2] 56.5% | [3] 55.6% | [4] 38.2% | [5] 77.1% | [6] 68.5% | [7] 45.5% | [8] 29.5% | [9] 53.3% | [10] 54.2% | [11] 33.7% | [12] 24.1% | [13] 67.3% | [14] 91.8% | [15] 34.6% | [16] 63.1% | [17] 68.4% | [18] 47.8% | [19] 74% | [20] 59%

CCNc1cc(-c2cccc(OC(F)(F)F)c2)nc2ccc(N3CCCC3)cc12
inactive: [2] 17.1% | [5] 35.5% | [7] 30.6% | [8] 58.9% | [9] 13.4% | [14] 27.9% | [15] 14.5% | [16] 17.7% | [17] 27.1% | [19] 70.5%
active: [1] 6.05% | [3] 9.26% | [4] 5.13% | [6] -12.7% | [10] 2.48% | [11] 6.47% | [12] -2.09% | [13] 5.54% | [18] -18% | [20] 0.328%

COC(=O)c1c2c(c[n+]([O-])c1C)C(=O)C(NCc1ccccc1)=CC2=O
active: [1] -44.4% | [2] -45.1% | [3] -78.9% | [4] -14.8% | [6] -18.4% | [7] 3.84% | [8] -4.89% | [9] 2.92% | [10] -29.4% | [11] 2.6% | [12] -24.5% | [13] -2.43% | [14] -79.9% | [15] -97% | [16] 8.1% | [17] -54.3% | [18] -35.3% | [19] -15.3% | [20] -14.1%
inactive: [5] 39%

CN1CCN(C(=O)OCc2ccc3c(Cl)cc(Cl)c(O)c3n2)CC1
active: [10] 8.31%
inactive: [1] 76% | [2] 79.7% | [3] 56.9% | [4] 34% | [5] 105% | [6] 45% | [7] 55.1% | [8] 106% | [9] 40.5% | [11] 14% | [12] 42% | [13] 45.1% | [14] 106% | [15] 46.8% | [16] 88.7% | [17] 56.6% | [19] 80.2% | [20] 15%

O=C(/C=C(/C=C/c1cccc2[nH]ccc12)OB(F)F)/C=C/c1cccc2[nH]ccc12
inactive: [15] 11.5% | [19] 10.3%
active: [1] -57.9% | [2] -30.9% | [3] -1.2% | [4] -77.6% | [5] -37.9% | [6] -70.3% | [7] -73.6% | [8] -35.2% | [9] -32.1% | [10] -11.9% | [11] 3.72% | [12] -31.5% | [13] -30% | [14] -27.6% | [16] -20.7% | [17] -3.07% | [18] -25.1% | [20] 3.47%
